CD11b adhes inh – inhibitors of human CD11b/CD18 binding to fibrinogen. P05107+P11215. K562 CD11b/CD18 adhesion to fibrinogen, ATPlite luminescence; Mn2+ added to activate the integrin. inhibition, % at 10 µM. 93,000 compounds, 0.54% hits;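 active means primary inhibition of 50% or more at 10 µM, then 40% or more on retest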
Mac1 fbg enh – CD11b/CD18-fibrinogen binding enhancement. P05107+P11215. K562 CD11b/CD18 adhesion to fibrinogen, ATPlite luminescence. activation, % at 10 µM. 93,000 compounds, 0.07% hits. AID 1499;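 active means 10 µM primary screen giving 50% or more activity, confirmed by 40% or more on retest at that dose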
CYP2C19 act – cytochrome P450 2C19 (human) activation; activation factor at 5 µM; recombinant CYP2C19, luciferin-H EGE luminescence; hits give high values; 0 = fully inhibited enzyme, 1 = untreated enzyme; P33261; 96,000 tested, under 10 active; AID 1025;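 active means activation factor of at least 2 at 5 µM in the primary screen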
CYP2C9 inhib – blocks human cytochrome P450 2C9; AID 777; inhibition, % at 5 µM; P11712; 96,000 compounds, 20% hits; CYP2C9 Supersomes, luciferin-H conversion, luminescence;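 active means blocking of liver enzyme CYP2C9 beyond about 50% at 5 µM, limit read from the data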
Target sequence (P11712 whole entry, looked up): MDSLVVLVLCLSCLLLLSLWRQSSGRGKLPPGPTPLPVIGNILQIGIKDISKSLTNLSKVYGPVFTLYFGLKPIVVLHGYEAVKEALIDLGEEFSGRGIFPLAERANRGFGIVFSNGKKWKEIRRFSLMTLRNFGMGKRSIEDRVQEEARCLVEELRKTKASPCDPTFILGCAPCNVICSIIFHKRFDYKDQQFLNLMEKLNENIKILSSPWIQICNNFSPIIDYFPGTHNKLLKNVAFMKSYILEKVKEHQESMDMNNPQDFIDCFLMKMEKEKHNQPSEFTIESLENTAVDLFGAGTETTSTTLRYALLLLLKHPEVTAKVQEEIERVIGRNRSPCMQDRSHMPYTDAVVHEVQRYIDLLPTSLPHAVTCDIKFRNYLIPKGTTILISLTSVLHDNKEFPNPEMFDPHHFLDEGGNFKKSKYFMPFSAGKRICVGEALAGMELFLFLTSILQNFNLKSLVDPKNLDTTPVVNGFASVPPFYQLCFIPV
CYP2C9 act – increases human cytochrome P450 2C9 activity; P11712; activation factor at 5 µM; recombinant CYP2C9, luciferin-H conversion, luminescence; hits give high values; factor 1 = untreated enzyme, 0 = blocked; 96,000 compounds, 1.4% hits;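 active means activation factor of 2 or more for CYP2C9 at a 5 µM dose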
CYP2C19 inhib – human CYP2C19 inhibition; 96,000 compounds, 21% hits; P33261; inhibition, % at 5 µM; CYP2C19 Supersomes, luciferin-H EGE luminescence, 30 min;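 active means CYP2C19 inhibition above a set limit at 5 µM in the primary screen, cut at about 50% in these data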
Each line names hits and unclear results; the compound was inactive in the other large screens. An excerpt weighted towards active compounds, which were near 28% of everything screened.

O=C(O)CCC(=O)c1c[nH]c2ccccc12	none (no result: CD11b adhes inh, Mac1 fbg enh)
Cc1ccc(-c2cnc(N)n2C)cc1C	none
Cc1nnc(SCC(=O)NNC(=O)C(C)C)[nH]c1=O	none (no result: CYP2C19 act, CYP2C9 inhib, CYP2C9 act, CYP2C19 inhib)
Cc1ccc(NCc2nnc(SCC(=O)NCCc3ccccc3)n2C)cc1	none
Cc1cc(NC(=O)CSc2nnc(-c3ccco3)n2Cc2ccco2)no1	none
Brc1ccc(OCCCN2CCOCC2)cc1	CYP2C19 inhib 78
COc1cccc(CNC(=O)C2CCCN(S(=O)(=O)c3c(C)n[nH]c3C)C2)c1 (stereo not drawn)	none
O=C(C1CCC(=O)N1Cc1ccccc1Cl)N1CCN(c2cccc(Cl)c2)CC1 (stereo not drawn)	none
CN(C)S(=O)(=O)c1cccc(NC(=S)Nc2ccc(Cl)cc2Cl)c1	CD11b adhes inh 99.3, CYP2C9 inhib 67.1, CYP2C19 inhib 71.0
COC(=O)CSc1nsc(SCC(=O)OC)c1C#N	CYP2C19 inhib 54
COc1ccccc1NC(=O)COc1ccc(/C=N/n2cnnc2)cc1OC	CYP2C9 inhib 71.6, CYP2C19 inhib 56.0
COc1ccc(N2CCN(S(=O)(=O)c3ccc4c(c3)CCCC4)CC2)c([N+](=O)[O-])c1	none
COc1ccc(NC(=O)C(Sc2nnc(-c3ccncc3)n2-c2ccccc2C)c2ccccc2)cc1Cl (stereo not drawn)	none (no result: CYP2C19 act, CYP2C9 inhib, CYP2C9 act, CYP2C19 inhib)
CCCN(CCC)CCCNS(=O)(=O)c1ccc2c(c1)oc(=O)n2C	none
Cc1ccc(-c2cc(C(=O)NCc3ccccn3)no2)cc1	none
COc1ccc(Cn2nnnc2CN(Cc2cc3cccc(C)c3[nH]c2=O)C2CCCC2)cc1	CYP2C9 inhib 61
CCN(CC)CCNC(=O)c1ccccc1N	CYP2C9 inhib 56, CYP2C19 inhib 67
CCOc1ccccc1N1CCN(C2=C(NS(=O)(=O)c3cccs3)C(=O)c3ccccc3C2=O)CC1	CYP2C9 inhib 100, CYP2C19 inhib 92
O=C(OCC(=O)N1CCC(Cc2ccccc2)CC1)c1ccc[nH]c1=O	none
O=C(c1ccc(COc2c(F)c(F)cc(F)c2F)o1)N1CCN(c2ccc(Cl)cc2)CC1	none
COc1ccc(N=C(C)C2=C(O)COC2=O)cc1	none
COc1ccccc1CNC(=O)CCS(=O)(=O)c1ccc2c(c1)CCCN2C(C)=O	none
COC(=O)c1ccc(NC(=O)CCS(=O)(=O)c2ccc(Br)s2)cc1	CYP2C9 inhib 61
CCOc1ccccc1N1CSC2=C(C#N)C(c3c(OC)ccc4ccccc34)CC(=O)N2C1 (stereo not drawn)	CYP2C9 inhib 99.9, CYP2C19 inhib 75.1
Cc1cc(C)c(S(=O)(=O)Nc2nnc(C)s2)c(C)c1	CYP2C9 inhib 86
COc1ccc(COC(=O)c2ccc(N3CCCC3=O)cc2)cc1F	CYP2C9 inhib 61
Cn1c(SCC(=O)N2c3ccccc3Sc3ccccc32)nnc1-c1ccco1	CYP2C9 inhib 70, CYP2C19 inhib 68
O=C(COC(=O)c1cccnc1SCC(=O)NCc1ccccc1)NCc1ccccc1	CYP2C19 inhib 68
CC1(C(=O)NC2CCCC2)CCC(=O)N1Cc1ccccc1Cl (stereo not drawn)	CYP2C9 act 2.3
Cc1ccc2c(c1)cc(C)c1nnc(SCC(=O)NCc3ccco3)n12	none
COc1ccc(NC(=O)CCC(=O)OCC(=O)c2ccc(Oc3ccc([N+](=O)[O-])cc3)cc2)cc1	none (no result: CYP2C19 act, CYP2C9 inhib, CYP2C9 act, CYP2C19 inhib)
COc1ccc(CNn2c(C)nc3ccccc3c2=O)cc1	CYP2C19 inhib 96 (no result: CD11b adhes inh, Mac1 fbg enh)
Cc1ccsc1C(=O)Nc1ccc(C(=O)O)cc1	CYP2C9 inhib 57, CYP2C19 inhib 92
Cc1ccccc1NC(=O)Cc1cn(C)c2ccccc12	CYP2C9 act 3
CCOC(=O)N1CCN(c2c(NCc3ccc(Cl)cc3)c(=O)c2=O)CC1	CYP2C9 inhib 64
Cc1ccc(S(=O)(=O)N2CCN(C(=O)CN3CCN(C)CC3)C2)cc1	none
COC(=O)c1ccc(NC(=O)CSc2nnc(CNc3ccc(F)cc3)n2C)cc1	none
Cc1cc2nnc(SCC(=O)OC(C)C)n2c2ccccc12	CYP2C9 act 2.6 (no result: CD11b adhes inh, Mac1 fbg enh)
CCC(CC)C(=O)OCC(=O)NC12CC3CC(CC(C3)C1)C2	CYP2C19 inhib 94
CCOc1ccccc1N=c1oc2cc(O)ccc2cc1C(=O)NCC1CCCO1 (stereo not drawn)	CYP2C9 inhib 53
FC(F)(F)c1cccc(Cn2nnnc2-c2cc(Cl)cc(Cl)c2)c1	CYP2C9 inhib 62, CYP2C19 inhib 89 (no result: CD11b adhes inh, Mac1 fbg enh)
Cc1csc(NC(=O)CSCC(=O)Nc2ccccc2)n1	CYP2C9 inhib 57
O=C(Nc1nc(-c2ccccc2)cs1)C1CCCN(S(=O)(=O)c2cccc([N+](=O)[O-])c2)C1 (stereo not drawn)	CYP2C9 inhib 62
Cc1cc(Cl)ccc1OCC(=O)NCCC(=O)O	none
COc1cccc(CNn2cnnc2)c1OCc1ccccc1F	CYP2C19 inhib 76
CCC(C)NS(=O)(=O)c1cccs1 (stereo not drawn)	none
Nn1c(SCC(=O)Nc2ccc3c(c2)OCO3)nnc1-c1ccc(Cl)cc1	none
O=c1c2ccccc2c2ccccc2c(=O)n1Cc1ccco1	CYP2C9 inhib 73, CYP2C19 inhib 81
Cc1[nH]c2ccc(-c3nnc(SCC(=O)N4CCCc5ccccc54)o3)cc2c1C	none
Nc1ncncc1-c1ccc([N+](=O)[O-])cc1	none (no result: CD11b adhes inh, Mac1 fbg enh)
O=C(COc1ccccc1O)Nc1ccc(Cl)cc1	CYP2C9 inhib 60, CYP2C19 inhib 88 (no result: CD11b adhes inh, Mac1 fbg enh)
Nc1nc2c(s1)CC(c1ccccc1)CC2 (stereo not drawn)	CYP2C19 inhib 69.0
CC(C)NC(=O)c1onc(CSc2ccc(C(C)C)cc2)c1C(=O)O	CYP2C9 inhib 90.7 (no result: CD11b adhes inh, Mac1 fbg enh)
O=C(NC(C(=O)c1ccccc1)N1CCCCC1)c1ccccc1 (stereo not drawn)	CYP2C9 inhib 99, CYP2C19 inhib 77
Cc1cccc(Oc2coc3cc(OC(=O)c4cc5ccccc5oc4=O)ccc3c2=O)c1	Mac1 fbg enh 53, CYP2C9 act 2.1
c1ccc2c(CSCCc3ccncc3)cccc2c1	CYP2C9 inhib 94, CYP2C19 inhib 97 (no result: CD11b adhes inh, Mac1 fbg enh)
CCCN(CC(=O)Nc1cc(Cl)ccc1Cl)C(=O)/C=C/c1ccco1	none (no result: CYP2C19 act, CYP2C9 inhib, CYP2C9 act, CYP2C19 inhib)
CCCSc1nnc(-c2c[nH]c3ccccc23)n1CC	CYP2C19 inhib 89
COc1ccc2cc(CCNC(=O)C3CC3)c(=O)[nH]c2c1	none (no result: CD11b adhes inh, Mac1 fbg enh)
Cn1c(-n2c(CCCN3C(=O)c4ccccc4C3=O)nc3ccccc3c2=O)nc2ccccc21	CYP2C9 inhib 64
O=C1Nc2cc(Cl)c(Cl)cc2N(O)N1c1ccc(Cl)c(Cl)c1	CYP2C9 inhib 54

From PubChem
